These results are taken from PubChem BioAssay (NCATS).

Active and inactive are the calls of the source. Calls follow the shape of the dose curve; as a rule, active = well fitted curve in the direction sought with a large enough effect; inconclusive = small, poorly fitted or top-dose-only effect, or another doubt; inactive = no such curve, though single readings can be large or run the other way.

Alpha-galactosidase (Coffea arabica), sequence (Q42656 whole entry, looked up): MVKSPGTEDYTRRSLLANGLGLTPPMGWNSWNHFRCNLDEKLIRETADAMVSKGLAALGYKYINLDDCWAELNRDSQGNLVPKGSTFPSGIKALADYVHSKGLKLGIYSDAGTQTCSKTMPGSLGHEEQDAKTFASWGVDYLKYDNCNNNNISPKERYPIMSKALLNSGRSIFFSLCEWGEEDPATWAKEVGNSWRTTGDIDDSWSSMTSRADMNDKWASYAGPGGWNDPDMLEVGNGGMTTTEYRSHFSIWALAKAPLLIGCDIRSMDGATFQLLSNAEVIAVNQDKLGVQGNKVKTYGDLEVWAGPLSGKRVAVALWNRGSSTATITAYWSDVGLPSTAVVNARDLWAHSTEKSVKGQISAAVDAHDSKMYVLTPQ

This assay has as its target Alpha-galactosidase (Coffea arabica) (UniProt Q42656). Description: Counterscreen for Glucocerebrosidase Inhibitors: qHTS Assay for Coffee Bean alpha-Galactosidase at pH 4.5 (AID 957).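 Also: plate controls were enzyme alone for no effect and no enzyme for full effect.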 The conditions noted are these: purified coffee bean alpha-galactosidase, fluorogenic substrate; series mostly up to 76.9 µM; activity change, negative = inhibition: at the top concentration. An outline of the steps:
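Enzyme is added first (2 nM final), then compounds titrated from 0.7 nM to 77 uM, then 80 uM 4-methylumbelliferyl alpha-D-galactopyranoside; after 20 min at room temperature a pH 10 NaOH/glycine stop precedes fluorescence reading at 365/440 nm.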
Background: A counterscreen serves to expose hits that act by an unwanted route or on another target.
Turning to `Cc1[nH]c(=O)c(C#N)cc1-c1ccc2nccn2c1`, the “activity change, negative = inhibition” value is -0.24% (inactive).

On to `CCN(CC)CC(=O)Nc1c(C)cccc1C`, for which the “activity change, negative = inhibition” value was -0.899% (inactive). On to `O=C(O)CN(CCOCCOCCN(CC(=O)O)CC(=O)O)CC(=O)O`, for which the “activity change, negative = inhibition” value was 1.22% (inactive). On the same count and under the same terms, then `O=C(O)c1cccnc1Nc1cccc(C(F)(F)F)c1`, with 2.65% (inactive).

For `COc1ccccc1N1CCN(CCCNc2cc(=O)n(C)c(=O)n2C)CC1`, the “activity change, negative = inhibition” value was 1.18% (inactive). With `CC1=C(CC(=O)O)c2cc(F)ccc2/C1=C\c1ccc(S(C)(=O)=O)cc1`, the “activity change, negative = inhibition” value is -4.62% (inactive). With `NC(N)=NC(=O)c1nc(Cl)c(N)nc1N`, the “activity change, negative = inhibition” value was -3.02% (inactive). Still for that read-out and setting: with `CN1[C@@H]2CC[C@H]1CC(OC(=O)c1c[nH]c3ccccc13)C2` (some centres undefined) the figure was -1.23% (inactive); with `C[C@]12CCC(=O)C=C1CC[C@@H]1[C@@H]2CC[C@@]2(C)[C@H]1CC[C@]2(O)C(=O)CO`, -2.75% (inactive). As for `C[C@]12CCC(=O)C=C1CC[C@@H]1[C@@H]2C(=O)C[C@@]2(C)[C@H]1CC[C@]2(O)C(=O)CO`, the “activity change, negative = inhibition” value is 0.672% (inactive). On the same count and under the same terms, with `CCN(CC)CCOCCOC(=O)C1(c2ccccc2)CCCC1` the figure was -1% (inactive); with `COC(=O)[C@@H](N)Cc1ccc(O)c(O)c1`, -1.4% (inactive). In the case of `CC1=C(CC(=O)O)c2cc(F)ccc2/C1=C\c1ccc(S(C)=O)cc1` (centres undefined), the “activity change, negative = inhibition” value was 1.74% (inactive). For the molecule `CSc1ccc(C(=O)c2[nH]c(=O)[nH]c2C)cc1`, the “activity change, negative = inhibition” value is -2.94% (inactive).

Regarding `OCCN1CCN(CCCN2c3ccccc3C=Cc3ccccc32)CC1`, the call was inactive. Regarding `Cc1cc(C(C)(C)C)cc(C)c1CC1=NCCN1`, the “activity change, negative = inhibition” value was 0.374% (inactive).

On to `Cc1ccc(C(=O)Nc2ccc(S(=O)(=O)O)c3cc(S(=O)(=O)O)cc(S(=O)(=O)O)c23)cc1NC(=O)c1cccc(NC(=O)Nc2cccc(C(=O)Nc3cc(C(=O)Nc4ccc(S(=O)(=O)O)c5cc(S(=O)(=O)O)cc(S(=O)(=O)O)c45)ccc3C)c2)c1`, for which the “activity change, negative = inhibition” value is -7.78% (inactive). For the molecule `CN(C)CCCN1c2ccccc2Sc2ccccc21`, the “activity change, negative = inhibition” value was -0.984% (inactive).

Turning to `O=c1[nH]c2ccccc2n1CCCN1CCN(C(c2ccccc2)c2ccccc2)CC1`, the “activity change, negative = inhibition” value is -1.87% (inactive).
